# Measurements: PubChem BioAssay (NCI)
# The panel holds about 83,000 compounds, 20% with a hit somewhere; the sample as a whole holds those more often.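 A percent growth of 40 corresponds to 60% growth inhibition; 0 means no net growth; -100 means all cells died. Active threshold: below 10.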 A number with no mark means an inactive call. Activity calls are given as the source filed them.
# Test system: HL-60(TB) leukemia
# Test: NCI-60 one-dose screen, 48 h (100 = growth as untreated, 0 = no growth, -100 = all killed)
# Settings: 10 µM unless noted
row,Structure (SMILES),growth
1,CC(C)CCOC(=O)c1ccccc1,101%
2,C=C1C(=O)O[C@H]2[C@H]1CC/C(COC(=O)c1cccnc1N)=C\CC[C@@]1(C)O[C@@H]21,-3.64% (active)
3,O=C1/C(=C/c2ccc(F)cc2)CN(C(=O)C(Cl)Cl)C/C1=C\c1ccc(F)cc1,-34% (active)
4,C=CC(C)C(C)(C)O (centres undefined),97.7%
